This excerpt belongs to a sample that is enriched for hits.
BL2 CD40 inh: inhibitors of CD40-induced NF-kB signaling, primary screen, BL2 cells, luciferase reporter, single point; CD40L-induced, 4 h; AID 1053188, 2014; 83,000 compounds, 0.94% hits; inhibition, % at 10 µM;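 active = mean inhibition of at least 50% with a set share of replicates also reaching that level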;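 also: 0% = neutral control wells and 100% = IKK inhibitor VII at 50 µM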
The depositor's hits bear a star; [ ] = another dose, or the depositor's remark.

SMILES	BL2 CD40 inh
O=C(CCC(=O)CCN1CCCCC1)CCN1CCCCC1	77*
O=C(CCN1CCC(c2ccccc2)C1)c1ccc2c(c1)OCCO2 (stereo not drawn)	45*
N#C[C@@H]1[C@@H](c2ccccc2-c2ccc(F)cc2)[C@H](CO)N1c1ncc(-c2ccccc2)s1	-3[25 µM]
COc1ccc(S(=O)(=O)N(C)C[C@@H]2OCCCC[C@@H](C)Oc3ccc(NC(=O)Nc4ccccc4)cc3C(=O)N([C@@H](C)CO)C[C@H]2C)cc1	8
COc1cccc(CNC(=O)[C@H]2[C@H](CO)[C@H]3Cn4c(ccc(-c5cccc(OC)c5)c4=O)[C@H]3N2C)c1	-5[25 µM]
COc1cccc(C=NNC(=O)c2ccncc2)c1O	-38
CC(=O)N1[C@@H]2Cn3c(ccc(C4=CCCC4)c3=O)[C@H]1[C@@H](C(=O)NCC1CC1)[C@@H]2CO	-6[25 µM]
COc1cccc(C(=O)Nc2ccc3c(c2)OC[C@H](C)N(C(=O)C2CCCC2)C[C@H](C)[C@H](OC)CN(C)C3=O)c1	6
Cc1sc2ncnc(Sc3nnnn3-c3ccccc3)c2c1C	47*
CCS(=O)(=O)N1[C@H](CO)[C@H](c2ccc(C#Cc3ccccc3F)cc2)[C@@H]1C#N	-4[25 µM]
Cc1nnnn1/C(=C\c1ccccc1)C(=O)OCC(=O)Nc1ccc(Cl)cc1F	78*
CC(=O)Nc1cc(-c2cccc(C(=O)N(C)C)c2)cn2c(-c3ccccc3)cnc12	1
CCOC(=O)C1CCN(C(=O)c2cccnc2)CC1	6
C[C@H](CO)N1C[C@H](C)[C@H](CN(C)C(=O)C2CCOCC2)Oc2ncc(C#CCc3ccccc3)cc2C1=O	64*[25 µM]
CC1CCCN(CC(=O)Nc2cc(S(=O)(=O)N3CCOCC3)ccc2N2CCCC2)C1 (stereo not drawn)	-16
O=C(Nc1ccc2c(c1)OCCO2)c1cc2ccccc2o1	33
CSc1nc2ccccc2s1	2
COc1ccccc1C(=O)COC(=O)c1cccs1	-58
O=C(c1cccnc1)N1C[C@@H]2[C@H](c3ccccc31)[C@H](CO)N2CC1CCCCC1	3[25 µM]
COC1=CC(=O)c2c(ccc3ncnc(N)c23)C1=O	103*
Cc1ccc(C)c(NC(=O)CN(C)C(=O)CSCc2c(C)noc2C)c1	29*
O=C(Nc1cccc(C(F)(F)F)c1)OCc1ccncc1	3
Cc1noc(C)c1S(=O)(=O)Nc1ccc2c(c1)CC(=O)N([C@@H](C)CO)C[C@@H](C)[C@@H](CN(C)Cc1ccc(Cl)c(Cl)c1)O2	15
CCOC(=O)C1CCN(C(=O)C2CCCN(S(=O)(=O)c3ccc(OCC)c(Cl)c3)C2)CC1 (stereo not drawn)	-18
CC(=O)O[C@@H]1c2c(ccc3ccc(=O)oc23)OC(C)(C)[C@@H]1OC(=O)CC(C)C	13[25 µM]
SMILES	BL2 CD40 inh
CO[C@@H]1CN(C)C(=O)c2cc(NC(=O)Cc3ccccc3)ccc2OC[C@@H](C)N(C(=O)c2ccccc2F)C[C@@H]1C	-2[25 µM]
C[C@H]1CN([C@@H](C)CO)C(=O)CCCn2nncc2CO[C@H]1CN(C)C(=O)Nc1ccc(N2CCN(C)CC2)cc1	-6
O=C(NCCNC(=O)c1ccc(-c2cc(Cl)ccc2Cl)o1)c1cnccn1	1
Cc1cc(C(=O)COC(=O)c2ccc3c(c2)OCO3)c(C)n1Cc1cccs1	-50
CC(C)(C)[C@H](N)C(=O)N[C@H]1CCC2C3CC=C4C[C@@H](O)CC[C@]4(C)C3CC[C@@]21C (stereo partly drawn)	103*
C[C@@H]1CN([C@H](C)CO)C(=O)c2c(c3ccccc3n2C)-c2ccccc2CO[C@H]1CN(C)C(=O)c1cc(Cl)cc(Cl)c1	51*[25 µM]
CO[C@@H]1CN(C)C(=O)c2cc(NC(=O)Nc3cccc(Cl)c3)ccc2OC[C@H](C)N(C(=O)Nc2c(C)noc2C)C[C@@H]1C	3[25 µM]
CO[C@@H]1CC[C@@H]2CCOc3c(C#N)cccc3C(=O)N(C)C[C@@H](OC)[C@@H](C)C(=O)N(C)C[C@@H]1O2	3[25 µM]
C[C@@H]1CN([C@H](C)CO)C(=O)c2ccccc2-c2ccccc2CO[C@H]1CN(C)C(=O)Oc1ccccc1	3
N#C[C@H]1[C@@H](c2ccccc2C2=CCCCC2)[C@H](CO)N1S(=O)(=O)c1ccccc1	11[25 µM]
C[C@@H]1CN([C@@H](C)CO)C(=O)CCCn2nncc2CO[C@H]1CN(C)Cc1ccccc1C(=O)O	10[25 µM]
N#C/C(=C\c1ccc(O)c(O)c1)C(=O)NCCCc1ccccc1	1
COc1ccc(NC(=O)c2ccccc2NC(=O)c2ccco2)cc1	-8
Cc1ccc2nc(N(CCN3CCOCC3)C(=O)CCS(=O)(=O)c3ccccc3)sc2c1	-33
CCOc1ccc(S(=O)(=O)N2CCN(C(=O)c3cc(C4CC4)nn3-c3ccccc3)CC2)cc1	1
CC(=O)NC12CC3CC(C1)CC(C(=O)OCC(=O)c1ccc4c(c1)OCCO4)(C3)C2	59*
COc1ccc(Cl)cc1NC(=O)CN1C(=O)NC(Cc2c[nH]c3ccccc23)C1=O (stereo not drawn)	-7
C/C=C/c1ccc([C@H]2[C@@H](CO)N(C(C)=O)[C@@H]2CN(CCOC)C(C)=O)cc1	-8[25 µM]
COc1ccc(CN2[C@H](CO)[C@H]3c4ccccc4N(C(=O)c4ccccc4)C[C@H]32)cc1	0
C[C@@H]1CN([C@H](C)CO)C(=O)c2c(c3ccccc3n2C)-c2ccccc2CO[C@@H]1CN(C)C(=O)Nc1ccccc1C(F)(F)F	34[25 µM]
Cc1cccc(-c2ccc(C3[C@@H]4CN(C(=O)C5CCC5)C[C@H]3N4)cc2)c1 (stereo partly drawn)	14
O=C1C(=NO)CCc2ccccc21	35*
COc1ccc(S(=O)(=O)Nc2ccc3c(c2)C(=O)N([C@@H](C)CO)C[C@@H](C)[C@H](CN(C)Cc2ccc(C(F)(F)F)cc2)OCCCC[C@H](C)O3)cc1	28[25 µM]
COCCNC(=O)C[C@@H]1CC[C@@H]2[C@@H](COc3ccc(NC(=O)Nc4cccc(F)c4)cc3C(=O)N2C)O1	4[25 µM]
CO[C@@H]1CN(C)C(=O)c2ccc(NC(=O)C3CCC3)cc2OC[C@@H](C)N(Cc2nccs2)C[C@@H]1C	-3
SMILES	BL2 CD40 inh
C/C=C/c1ccc([C@@H]2[C@@H](CO)N(C(=O)CN3CCOCC3)[C@H]2C#N)cc1	-3[25 µM]
CN(C)Cc1cn(CC[C@@H]2CC[C@H](NC(=O)Cc3cccnc3)[C@@H](CO)O2)nn1	-3[25 µM]
O=C(C[C@@H]1CC[C@@H]2[C@H](COC[C@H](O)CN2S(=O)(=O)c2ccc(Cl)cc2)O1)NCCN1CCCCC1	5
COc1cc2c(cc1OC)CN(CC(=O)NC(=O)NC(C)(C)C)CC2	0
O=C(NC1CC1)c1cc2ccccc2o1	-4
CC(C)C(=O)NC(c1ccco1)c1ccc2cccnc2c1O (stereo not drawn)	-36
CC(C)c1ccc(NC2CCCN(C(=O)CN3CCCCC3=O)C2)cc1 (stereo not drawn)	1
COc1ccc(-c2ccc3c(c2)[C@H]2[C@H](CCN2C(=O)C2CC2)[C@H](CO)N3C)cc1	-5
COC(=O)c1ccccc1NC(=O)C(CCS(C)(=O)=O)NC(C)=O (stereo not drawn)	7
O=C(CCCCC(=O)OC1CCCCC1)OC1CCCCC1	-10
COc1ccc(CNC(=O)C[C@@H]2CC[C@@H](NC(=O)CN(C)C)[C@@H](CO)O2)cc1	0[25 µM]
Cc1cc(NC(=O)c2cc(-c3ccccc3)on2)no1	-49
Cc1ccc(S(=O)(=O)c2c(C)cc(C)nc2N2CCCCC2)cc1	13
Nc1nc(N)c2cc(Sc3cccc(C(F)(F)F)c3)ccc2n1	31
C1CCC(C(CC2CCCCN2)C2CCCCC2)CC1 (stereo not drawn)	78*
CCCC(=O)NCCCc1nc2ccccc2n1C(C)C	6
C=C1C(=O)OC2C=C(CO)CCC=C(CO)CC(OC(=O)C(C)C)C12 (stereo not drawn)	87*
c1csc(-c2nc3ccccc3s2)c1	-97
COc1ccc(CCNC(=O)COC(=O)c2cccs2)cc1	1
